According to PubChem BioAssay AID720519 (National Center for Advancing Translational Sciences (NCATS), 2013):
Inconclusive results are not listed. The source made the active and inactive calls. Calls come from the whole dose curve; as a rule, active = well fitted activation curve with a large enough effect; inconclusive = small, poorly fitted or top-dose-only effect; inactive = flat fitted curve, though single readings scatter.

test: qHTS for Inhibitors of Cell Surface uPA Generation: Confirmatory Assay for Cherry-picked Compounds; settings: cell surface uPA activity generation, qHTS confirmation; series mostly up to 115 µM
Method in brief: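 RAW 264.7 cells at 4000/well, incubated overnight, then treated with compounds. After 24 h at 37 C, viability was read by ATPlite luminescence. An increase in signal indicates blocked uPA-dependent LF entry.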

Potency, inactive:
CN(CC(=O)N(C)CC(=O)Nc1c(Cl)cccc1Cl)Cc1ccccc1F
Cc1ccn(CCC(=O)N2CCc3ccccc32)n1
O=C(CSc1ccc(Cl)cc1)Nc1ccc(C2SCCS2)cc1
Cc1ccc(-n2nc3c(c2NC(=O)c2ccc4c(c2)OCO4)CS(=O)C3)c(C)c1 (configuration not stated)
O=C(c1cc([N+](=O)[O-])cc([N+](=O)[O-])c1)N(c1ccccn1)c1ccccn1
O=C(Cc1ccc(Cl)cc1)c1c[nH]c(C(=O)NCCCn2ccnc2)c1
Cn1nc(C(C)(C)C)c([N+](=O)[O-])c1C(=O)N1CCOCC1
